For test [1], the target named is alpha-glucosidase (Oryza sativa, rice) (UniProt Q653V4). The experiment in a line: Counterscreen for Glucocerebrosidase Inhibitors: qHTS Assay for Rice alpha-Glucosidase at pH 5.0 (AID 997).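 Further: 0% = full activity with enzyme and -100% = basal without enzyme.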 The procedure, abridged:
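Endpoint fluorogenic assay at pH 5.0: compounds (0.7 nM to 77 uM) titrated against 4 nM rice enzyme and 400 uM 4-MU-alpha-glucoside for 20 min at room temperature; NaOH/glycine stop, read ex 365/em 440 nm, Hill-fitted AC50.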
(A counterscreen serves to expose hits that act by an unwanted route or on another target.)

Test [2] is described as follows: Validation of Assay for Modulators of Lamin A Splicing (AID 1459; active means well fitted curve in the direction sought with a large enough effect in the signal ratio; the % refers to the signal ratio;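 further: cells exposed to compound for two days before reading; 0% is about no effect; ratio rise marks activators and ratio drop marks inhibitors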). Summed up: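 Splicing correction is reported by an EGFP-containing lamin A minigene in stably transfected S3 HeLa cells, while DsRed2 controls for viability and nonspecific signal. Cells are exposed to compounds for 48 hrs before the GFP over RFP ratio is taken.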
Test [3] concerns the target DNA repair nuclease/redox regulator APEX1 (Homo sapiens) (UniProt P27695). The experiment in a line: qHTS Validation Assay for Inhibitors of the Human Apurinic/apyrimidinic Endonuclease 1 (APE1) (AID 1705; further: potency means the concentration at half of the fitted maximal effect;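 on activity change, negative = inhibition: TAMRA fluorescence gain over two minutes as APE1 cuts a quenched THF abasic duplex; on the % scale 0 is the no-effect control and ±100 the full control effect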). The procedure, abridged: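 Endonuclease activity of human APE1 is followed as dequenching when the enzyme incises a tetrahydrofuran abasic site in a short duplex labelled 5'-TAMRA/3'-BHQ-2 (50 nM final), after 15 min enzyme–compound preincubation at room temperature.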

Test [4] can be described thus: Counterscreen for APE1 Inhibitors: Fluorescent Dye Displacement Validation Assay (AID 1707).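 Further: plate controls were ThO with dsDNA and no compound for no effect and ThO without dsDNA for full effect.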 The procedure, abridged:
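Loss of Thiazole Orange fluorescence marks promiscuous DNA binders. The dye (250 nM) is mixed with 50 nM abasic-site dsDNA in pH7.5 Tris buffer containing MgCl2, then compounds are added and emission is read once.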

Test [5] is described as follows: qHTS for differential inhibitors of proliferation of Plasmodium falciparum line 7G8 (AID 1815;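 further: parasite growth measured after three days of incubation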; further: potency means the concentration at half of the fitted maximal effect;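 on activity change, negative = inhibition: plate controls were vehicle wells for no effect and reference inhibitor wells for full effect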). (In general: qHTS replaces the single test concentration by a dilution series.)
Test [6] is described as follows: qHTS for differential inhibitors of proliferation of Plasmodium falciparum line GB4 (AID 1816).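 Further: parasite growth measured after 72 h incubation.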 Further: potency means the concentration at half of the fitted maximal effect.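 On activity change, negative = inhibition: 0% = vehicle DMSO and -100% = reference inhibitor.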 The settings on record: Potency: Plasmodium falciparum GB4 proliferation inhibition.
Test [7] is described as follows: qHTS for differential inhibitors of proliferation of Plasmodium falciparum line 3D7 (AID 1876). Further: potency means the concentration at half of the fitted maximal effect.
The nature of test [8]: qHTS for differential inhibitors of proliferation of Plasmodium falciparum line D10 (AID 1877).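 Further: parasites grown with compound for 72 h before DNA staining.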 Further: potency means the concentration at half of the fitted maximal effect.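 On activity change, negative = inhibition: plate controls were vehicle wells for no effect and reference inhibitor wells for full effect.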
The target in test [9] is Endonuclease 4 (Escherichia coli (strain K12)) (UniProt P0A6C1). The test can be described thus: Counterscreen for APE1 Inhibitors: qHTS Validation Assay for Inhibitors of Endonuclease IV (AID 1708). Further: potency means the concentration at half of the fitted maximal effect. On activity change, negative = inhibition: on the % scale 0 is the no-effect control and ±100 the full control effect. Summed up:
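Incision of a double-stranded 50 nM TAMRA/BHQ-2 abasic substrate was followed kinetically (525/598 nm, reads every 60 s) after 15 min enzyme–compound preincubation with 2 nM EndoIV in pH 7.5 Tris buffer with MgCl2, DTT and Tween-20; concentration-response format.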

Test [10] in a line: qHTS Assay for Lipid Storage Modulators (AID 1519; calls by dose curve; on activity change, negative = inhibition: on the % scale 0 is the no-effect control and ±100 the full control effect). The settings on record: Drosophila S3 cells, BODIPY lipid droplet/cell ratio, laser cytometry, cells loaded with oleic acid. The procedure, abridged:
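Cells seeded at 5,000 per well were treated with compounds over a concentration series and loaded with oleic acid (400 uM, as added). Lipid droplet fluorescence (488 nm excitation, 500-530 nm channel) was read by laser-scanning cytometry and normalized to 20 uM Triacsin C.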

[11] abbreviates: measured here: cell count channel max response.
Where [12] appears, read: measured here: lipid channel max response.

Several values for one entry are separate records, joined by “and”; a condition that tells them apart may be missing. Equal entries are not always repeated. Records with an inconclusive call do not appear. Activity calls are given as the source filed them. Unless noted, the call rests on the fitted dose curve; in most records, active means well fitted curve in the direction sought with a large enough effect; inconclusive means small, poorly fitted or top-dose-only effect, or another doubt; inactive means no such curve, though single readings can be large; an effect the other way counts as inactive or inconclusive.

DNA repair nuclease/redox regulator APEX1 (Homo sapiens), sequence (P27695 whole entry, looked up): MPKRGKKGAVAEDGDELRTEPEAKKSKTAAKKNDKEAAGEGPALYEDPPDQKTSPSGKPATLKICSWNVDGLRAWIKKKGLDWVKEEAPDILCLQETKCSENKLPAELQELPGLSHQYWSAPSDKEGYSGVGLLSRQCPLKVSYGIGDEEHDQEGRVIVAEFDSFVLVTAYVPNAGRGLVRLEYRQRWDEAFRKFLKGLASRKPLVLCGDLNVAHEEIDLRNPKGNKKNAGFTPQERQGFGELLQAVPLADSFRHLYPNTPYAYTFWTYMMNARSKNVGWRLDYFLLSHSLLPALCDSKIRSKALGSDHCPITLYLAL

With `CCCCN1CCC(n2c(=O)[nH]c3ccccc32)CC1`, the compound was called inactive in test [1] and in [2]. Moreover, the Potency entry in [3], in test [4], in test [5], in [6], in test [7] and in [8] was “inactive” each time.

Take `O=C(Nc1ccccc1)c1cc([N+](=O)[O-])ccc1Cl`: the result in test [1] and in test [2] was inactive. For the same compound, the Potency result in [3], in test [4] and in test [9] was “inactive” throughout. Moreover, the Potency is 8.91 µM (active) in test [5], 11.2 µM (active) in [6], 11.2 µM (active) in test [7] and 11.2 µM (active) in [8].

Consider `Fc1ccc(C(OCCCc2cnc[nH]2)c2ccc(F)cc2)cc1`, for which the compound was called inactive in test [1] and in test [2]. In addition, the Potency result in test [3], in [4] and in [9] was “inactive” throughout. For the same compound, the Potency in test [5] was 1.58 µM (active); in test [6], 1.26 µM (active); in test [7], 1.26 µM (active); in test [8], 5.01 µM (active).

Turning to `CC(=O)SCC[N+](C)(C)C`, the call in test [1] and in test [2] was inactive. Further, the Potency result in test [3], in test [4], in test [5], in test [6], in test [7] and in [8] was “inactive” in each case.

`Cc1c(Nc2ncccc2C(=O)O)cccc1C(F)(F)F`: the activity change, negative = inhibition in [10] (at 25.7 µM (top of the series)) is -1.24% (inactive). Moreover, the figures for the max response in test [10] (setting [11]) and in test [10] (setting [12]) were -9.98% and -11.1%, respectively.

Consider `CCCCC/C=C\CC(O)/C=C/c1cccc(CC(O)CCCCO)n1` (configuration not stated), for which, in [2], the result was inactive. The Potency entry in test [3], in test [4] and in test [9] was “inactive” in each case. Further, in [7], the Potency is 14.1 µM (active).

As for `C[C@@H](CN1CCC(Cc2ccccc2)CC1)[C@@H](O)c1ccc(O)cc1`, the activity change, negative = inhibition in test [10] (at 57.5 µM (top of the series)) was 0.466% (inactive). In addition, the max response is 15.4% in [10] (setting [11]) and 14.5% in [10] (setting [12]). Moreover, the Potency result in [3], in test [4] and in [9] was “inactive” throughout. For the same compound, the Potency in [5] is 10 µM (active); in [6], 14.1 µM (active).

As to `CC(C(=O)O)c1ccc(C(=O)c2cccs2)cc1` (configuration not stated), the activity change, negative = inhibition in test [10] (at 57.5 µM (top of the series)) was 15.6% (inactive). In addition, the max response in test [10] (setting [11]) was found to be 8.76%; in test [10] (setting [12]) it was 31%.

With `N[C@@H](CC(=O)O)C(=O)O`, the compound was classed as inactive in test [1]. In addition, the activity change, negative = inhibition in test [10] (at 57.5 µM (top of the series)) is 4.62% (inactive) and -0.577% (inactive). The max response in [10] (setting [11]) is -7.93% and 52.8%; in test [10] (setting [12]), -3.65% and 51.4%. For the same compound, the Potency entry in test [3], in test [4], in test [9], in [5], in test [6] and in test [7] was “inactive” in each case. Also, the Potency entry in test [8] was “inactive”.

Take `O=C(Nc1cccc(C(=O)Nc2ccc(S(=O)(=O)O)c3cc(S(=O)(=O)O)cc(S(=O)(=O)O)c23)c1)Nc1cccc(C(=O)Nc2ccc(S(=O)(=O)O)c3cc(S(=O)(=O)O)cc(S(=O)(=O)O)c23)c1`: the result in test [1] was inactive. The activity change, negative = inhibition in [10] (at 57.5 µM (top of the series)) was 2.61% (inactive). Besides, the figures for the max response in [10] (setting [11]) and in test [10] (setting [12]) were -8.67% and -6.27%, respectively. In addition, the Potency is 10 µM (active) in [3] and 8.91 µM (active) in test [9]. The Potency entry in test [4], in test [5], in [6], in test [7] and in test [8] was “inactive” in each case.

As for `CC(C)NC[C@H](O)COc1cccc2[nH]ccc12`, the compound was classed as inactive in [1]. Further, the activity change, negative = inhibition in test [10] (at 57.5 µM (top of the series)) is 1.59% (inactive). The max response in test [10] (setting [11]) and in test [10] (setting [12]) was -1.16% in each case. Besides, the Potency result in [3] and in [4] was “inactive” each time.

On to `CCCCCCCCCCCCCCCCCCNC(=O)OCC(COP(=O)([O-])OCC[n+]1ccsc1)OC` (configuration not stated), for which, in test [10] (at 57.5 µM (top of the series)), the activity change, negative = inhibition was 0.643% (inactive). Also, the results for the max response in test [10] (setting [11]) and in test [10] (setting [12]) were -16.2% and -15%, respectively. In addition, the Potency result in test [3], in test [4], in [9] and in test [8] was “inactive” each time. Besides, the Potency in [6] is 11.2 µM (active).

Turning to `CCN1/C(=C/C(C)=O)Sc2ccc(OC)cc21`, the compound was called inactive in [1]. For the same compound, the activity change, negative = inhibition in test [10] (at 57.5 µM (top of the series)) was 0.847% (inactive). In addition, the figures for the max response in [10] (setting [11]) and in [10] (setting [12]) were -21.8% and -21.7%, respectively. The Potency entry in test [3], in test [4], in test [9] and in [8] was “inactive” each time.

Values taken from PubChem BioAssay (NCATS).
